# The whole screen tested about 5,500 compounds, of which about 2,000 (36%) were called active. Not shown: some 18% with an inconclusive outcome. This is one part of the list. Unmarked numbers belong to inactive results. Rule as the data show it: active = normalized growth mostly below about 0.91 (no sharp cut-off); inconclusive = no clear call, values can overlap the other calls; inactive = mostly above about 0.92.
# Assay: chemical genetic growth profiling, strain panel (AID 1159580);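 also: tested at 20 µM; growth read once vehicle control cultures reached saturation at 30 °C; 1 = growth at the plate median or of vehicle wells; lower values mean less growth of the strain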
# Settings: S. cerevisiae deletion strains, growth OD
smiles,measurement,setting,value
O=C(OC1Cc2c(O)cc(O)cc2OC1c1cc(=O)c(O)c2c(O)c(O)cc(C3Oc4cc(O)cc(O)c4CC3O)c2c1)c1cc(O)c(O)c(O)c1 (stereo unspecified),normalized growth,"locus YAL013W, strain DEP1, stronger effect = lower value",0.132 (active)
same,normalized growth,"locus YAL021C, strain ccr4, stronger effect = lower value",0.794 (active)
same,normalized growth,"locus YAL026C, strain drs2, stronger effect = lower value",0.856 (active)
same,normalized growth,"locus YAL030W, strain snc1, stronger effect = lower value",0.971
same,normalized growth,"locus YBL061C, strain skt5, stronger effect = lower value",0.932
same,normalized growth,"locus YBR009C, strain hhf1, stronger effect = lower value",0.901 (active)
same,normalized growth,"locus YBR021W, strain FUR4, stronger effect = lower value",1.05
same,normalized growth,"locus YBR023C, strain chs3, stronger effect = lower value",0.87 (active)
same,normalized growth,"locus YBR171W, strain sec66, stronger effect = lower value",0.972
same,normalized growth,"locus YBR229C, strain ROT2, stronger effect = lower value",0.766 (active)
same,normalized growth,"locus YBR231C, strain swc5, stronger effect = lower value",0.819 (active)
same,normalized growth,"locus YBR279W, strain paf1, stronger effect = lower value",0.942
same,normalized growth,"locus YCL011C, strain gbp2, stronger effect = lower value",0.948
same,normalized growth,"locus YCL016C, strain dcc1, stronger effect = lower value",0.976
same,normalized growth,"locus YCL029C, strain bik1, stronger effect = lower value",0.816 (active)
same,normalized growth,"locus YCL061C, strain MRC1, stronger effect = lower value",0.942
same,normalized growth,"locus YCL069W, strain vba3, stronger effect = lower value",0.986
same,normalized growth,"locus YCR088W, strain abp1, stronger effect = lower value",1
same,normalized growth,"locus YDL005C, strain med2, stronger effect = lower value",0.996
same,normalized growth,"locus YDL035C, strain GPR1, stronger effect = lower value",0.158 (active)
same,normalized growth,"locus YDL040C, strain nat1, stronger effect = lower value",1
same,normalized growth,"locus YDL074C, strain BRE1, stronger effect = lower value",0.286 (active)
same,normalized growth,"locus YDL101C, strain DUN1, stronger effect = lower value",0.194 (active)
same,normalized growth,"locus YDL185W, strain tfp1, stronger effect = lower value",0.92
same,normalized growth,"locus YDL192W, strain arf1, stronger effect = lower value",0.747 (active)
same,normalized growth,"locus YDR001C, strain nth1, stronger effect = lower value",0.992
same,normalized growth,"locus YDR069C, strain doa4, stronger effect = lower value",0.71 (active)
same,normalized growth,"locus YDR101C, strain arx1, stronger effect = lower value",0.91 (active)
same,normalized growth,"locus YDR137W, strain rgp1, stronger effect = lower value",0.844 (active)
same,normalized growth,"locus YDR150W, strain NUM1, stronger effect = lower value",0.651 (active)
same,normalized growth,"locus YDR159W, strain sac3, stronger effect = lower value",1.06
same,normalized growth,"locus YDR162C, strain NBP2, stronger effect = lower value",0.0937 (active)
same,normalized growth,"locus YDR195W, strain ref2",1.03
same,normalized growth,"locus YDR297W, strain sur2, stronger effect = lower value",0.966
same,normalized growth,"locus YDR318W, strain mcm21, stronger effect = lower value",0.828 (active)
same,normalized growth,"locus YDR334W, strain swr1, stronger effect = lower value",0.873 (active)
same,normalized growth,"locus YDR335W, strain msn5, stronger effect = lower value",0.938
same,normalized growth,"locus YDR388W, stronger effect = lower value",0.888 (active)
same,normalized growth,"locus YDR392W, strain spt3, stronger effect = lower value",0.939
same,normalized growth,"locus YDR502C, strain sam2, stronger effect = lower value",0.645 (active)
same,normalized growth,"locus YEL003W, strain gim4, stronger effect = lower value",0.946
same,normalized growth,"locus YEL037C, strain rad23, stronger effect = lower value",0.946
same,normalized growth,"locus YEL061C, strain CIN8 (second series), stronger effect = lower value",0.992
same,normalized growth,"locus YEL061C, strain CIN8, stronger effect = lower value",0.417 (active)
same,normalized growth,"locus YER015W, strain faa2, stronger effect = lower value",0.93
same,normalized growth,"locus YER016W, strain bim1, stronger effect = lower value",0.968
same,normalized growth,"locus YER110C, stronger effect = lower value",1.01
same,normalized growth,"locus YER111C, strain swi4, stronger effect = lower value",0.885 (active)
same,normalized growth,"locus YER155C, strain BEM2 (second series), stronger effect = lower value",0.927
same,normalized growth,"locus YER155C, strain BEM2, stronger effect = lower value",0.982
same,normalized growth,"locus YER167W, strain BCK2, stronger effect = lower value",0.585 (active)
same,normalized growth,"locus YFR010W, strain ubp6, stronger effect = lower value",0.862 (active)
same,normalized growth,"locus YGL078C, strain dbp3, stronger effect = lower value",1
same,normalized growth,"locus YGL086W, strain mad1, stronger effect = lower value",0.795 (active)
same,normalized growth,"locus YGL167C, strain pmr1, stronger effect = lower value",0.969
same,normalized growth,"locus YGL173C, strain kem1, stronger effect = lower value",0.81 (active)
same,normalized growth,"locus YGL227W, strain vid30, stronger effect = lower value",1
same,normalized growth,"locus YGL240W, strain doc1, stronger effect = lower value",1
same,normalized growth,"locus YGL248W, strain PDE1, stronger effect = lower value",0.345 (active)
same,normalized growth,"locus YGL253W, strain hxk2, stronger effect = lower value",0.887 (active)
same,normalized growth,"locus YGR078C, strain PAC10, stronger effect = lower value",0.704 (active)
same,normalized growth,"locus YGR135W, strain pre9, stronger effect = lower value",0.67 (active)
same,normalized growth,"locus YGR229C, strain SMI1, stronger effect = lower value",0.0876 (active)
same,normalized growth,"locus YGR252W, strain gcn5, stronger effect = lower value",0.56 (active)
same,normalized growth,"locus YHR013C, strain ard1, stronger effect = lower value",0.805 (active)
same,normalized growth,"locus YHR027C, strain rpn1, stronger effect = lower value",0.812 (active)
same,normalized growth,"locus YHR030C, strain SLT2, stronger effect = lower value",0.59 (active)
same,normalized growth,"locus YHR079C, strain IRE1 (second series), stronger effect = lower value",0.864 (active)
same,normalized growth,"locus YHR094C, strain hxt1, stronger effect = lower value",0.982
same,normalized growth,"locus YHR129C, strain ARP1, stronger effect = lower value",0.536 (active)
same,normalized growth,"locus YHR142W, strain chs7, stronger effect = lower value",0.841 (active)
same,normalized growth,"locus YHR200W, strain rpn10, stronger effect = lower value",0.794 (active)
same,normalized growth,"locus YIL066C, strain RNR3, stronger effect = lower value",0.0947 (active)
same,normalized growth,"locus YIL073C, strain SPO22, stronger effect = lower value",0.159 (active)
same,normalized growth,"locus YIL125W, strain kgd1, stronger effect = lower value",0.995
same,normalized growth,"locus YIR030C, strain dcg1, stronger effect = lower value",0.956
same,normalized growth,"locus YJL092W, strain hpr5, stronger effect = lower value",0.992
same,normalized growth,"locus YJL095W, strain BCK1 (second series), stronger effect = lower value",0.96
same,normalized growth,"locus YJL095W, strain BCK1, stronger effect = lower value",0.154 (active)
same,normalized growth,"locus YJL115W, strain asf1, stronger effect = lower value",0.986
same,normalized growth,"locus YJL129C, strain trk1, stronger effect = lower value",1.04
same,normalized growth,"locus YJL134W, strain LCB3, stronger effect = lower value",0.732 (active)
same,normalized growth,"locus YJL154C, strain vps35, stronger effect = lower value",1
same,normalized growth,"locus YJL164C, strain tpk1, stronger effect = lower value",0.868 (active)
same,normalized growth,"locus YJL166W, strain qcr8, stronger effect = lower value",0.883 (active)
same,normalized growth,"locus YJL168C, strain set2, stronger effect = lower value",0.954

# Source: PubChem BioAssay AID1159580 (chemical genetic matrix, 2015)
